This note sets out measurements from PMC4336329 (PLoS ONE, 2015).

The structures appear in SMILES notation. Out of some 310,000 compounds screened, about 14,000 (4.5%) showed an effect of 50% or more. Effects have a minus sign here. This excerpt belongs to a sample that is enriched for strong results.
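Also: peak tail current of the secondary pulse compared with the same well before compound.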

Sequence of human ether-à-go-go-related gene (hERG) potassium channel (Q12809 whole entry, looked up): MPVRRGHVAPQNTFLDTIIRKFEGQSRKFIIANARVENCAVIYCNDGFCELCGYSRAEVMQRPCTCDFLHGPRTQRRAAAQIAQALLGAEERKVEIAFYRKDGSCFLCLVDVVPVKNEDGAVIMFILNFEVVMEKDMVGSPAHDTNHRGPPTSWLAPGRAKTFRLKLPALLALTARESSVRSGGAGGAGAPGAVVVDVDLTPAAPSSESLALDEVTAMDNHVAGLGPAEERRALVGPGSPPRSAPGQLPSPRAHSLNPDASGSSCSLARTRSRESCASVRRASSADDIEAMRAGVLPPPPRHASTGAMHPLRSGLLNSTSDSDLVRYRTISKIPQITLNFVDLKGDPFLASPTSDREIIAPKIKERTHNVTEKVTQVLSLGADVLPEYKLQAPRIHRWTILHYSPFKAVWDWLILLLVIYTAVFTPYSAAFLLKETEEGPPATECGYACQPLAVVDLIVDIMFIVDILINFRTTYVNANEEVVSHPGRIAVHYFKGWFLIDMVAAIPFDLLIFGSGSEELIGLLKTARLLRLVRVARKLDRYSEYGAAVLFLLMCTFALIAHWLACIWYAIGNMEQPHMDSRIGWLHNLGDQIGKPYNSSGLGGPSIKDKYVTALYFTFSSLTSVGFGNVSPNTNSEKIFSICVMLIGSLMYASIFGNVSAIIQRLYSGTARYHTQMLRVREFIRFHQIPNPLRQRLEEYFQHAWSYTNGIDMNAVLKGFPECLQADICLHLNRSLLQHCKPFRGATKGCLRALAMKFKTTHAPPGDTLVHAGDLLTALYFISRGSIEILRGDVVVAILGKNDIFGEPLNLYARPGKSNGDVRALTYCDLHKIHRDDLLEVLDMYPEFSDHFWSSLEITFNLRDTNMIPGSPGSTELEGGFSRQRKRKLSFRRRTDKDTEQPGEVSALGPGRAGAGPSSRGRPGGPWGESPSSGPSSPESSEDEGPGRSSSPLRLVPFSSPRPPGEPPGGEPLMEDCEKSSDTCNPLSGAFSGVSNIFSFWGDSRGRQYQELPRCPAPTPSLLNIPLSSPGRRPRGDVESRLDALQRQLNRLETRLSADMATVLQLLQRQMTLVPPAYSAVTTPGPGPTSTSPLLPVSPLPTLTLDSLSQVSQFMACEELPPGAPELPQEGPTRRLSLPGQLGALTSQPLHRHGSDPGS

The assay addresses human ether-à-go-go-related gene (hERG) potassium channel (human, UniProt Q12809). As to the kind of experiment: primary screen, population patch clamp on CHO cells stably expressing hERG; higher = less effect of the substance.
Consider `O=C(NC1CC1)C1=C[C@@H](c2ccccc2)C[C@@H](OCc2ccc(CO)cc2)O1`, for which the “hERG current change (%, negative = inhibition) at 10uM” value is -38.3%.
As for `O=C(C[n+]1cn(C(F)F)c2ccccc21)c1ccc(OC(F)F)cc1.[Br-]`, the “hERG current change (%, negative = inhibition) at 10uM” value is -74.9%.
Turning to `COc1ccc(C(=O)C[n+]2cn(C(F)F)c3ccccc32)c(F)c1.[Br-]`, the “hERG current change (%, negative = inhibition) at 10uM” value is -4.45%.
Regarding `O=C(CN1CCN(c2ccccc2O)CC1)NC(c1ccccc1)c1ccccc1`, the “hERG current change (%, negative = inhibition) at 10uM” value is given as -22.7%.
In the case of `CCC(=O)Nc1ccc(Cl)c(NC(=O)c2ccc([N+](=O)[O-])cc2)c1`, the “hERG current change (%, negative = inhibition) at 10uM” value was -5.07%.
The figure for `CCc1ccc(NC(=O)C2CCCN(S(C)(=O)=O)C2)cc1` (centres unmarked) is 21.3%; for `COc1ccc(-c2[nH]n(-c3ccc([N+](=O)[O-])cc3)c(=O)c2C=NCc2ccncc2)cc1` it is -3.44%; for `COc1ccc(Nc2nc(-c3cccs3)nc3ccccc23)cc1S(=O)(=O)N1CCOCC1` it is -17.5%.
The figure for `Cn1nc(C(=O)Nc2cccc(S(=O)(=O)N3CCCC3)c2)c2ccccc2c1=O` is -4.87%.
Regarding `O=C(Nc1ccc(F)cc1F)C1CCN(C(=O)c2ccc(Br)cc2)CC1`, the “hERG current change (%, negative = inhibition) at 10uM” value was -30.2%.
For the molecule `CCOC(=O)c1ccc(NC(=O)CSc2nc(=O)n(CCN3CCOCC3)c3c2CCC3)cc1`, the “hERG current change (%, negative = inhibition) at 10uM” value was -32%.
In the case of `Cn1c(=O)[nH]c(=O)c2c1nc(NCCCO)n2CCCc1ccccc1`, the “hERG current change (%, negative = inhibition) at 10uM” value is -5.36%.
Then `Cc1cc(C)nc(/N=C(\N)Nc2ccc(OCc3ccccc3)cc2)n1`, with -78.2%; and `CCCn1c(=N)c(S(=O)(=O)c2ccccc2)cc2c(=O)n3ccccc3nc21`, with -15.6%.
`COc1cc(OC)c(OC)cc1CN1CCCC(C(=O)c2ccccc2SC)C1` (centres unmarked): the “hERG current change (%, negative = inhibition) at 10uM” value was -58.5%.
The figure for `O=C1NC(=Nc2ccccc2)S/C1=C/c1cccnc1` is 15.9%.
With `CN1CCN(c2ccc(NC(=O)c3ccc(C#N)cc3F)cc2Cl)CC1`, the “hERG current change (%, negative = inhibition) at 10uM” value was -53.7%.
Then `O=C(CN1CCCCCC1)Nc1ccc(F)c(F)c1.O=C(O)C(=O)O`, with -22.4%.
Then `COc1ccc(CCN2C(=O)N(c3ccc(OC)cc3)C(=O)C2CC(=O)Nc2ccc(OC)cc2)cc1` (centres unmarked), with 7.46%; and `COc1cc(-c2nc3sc(C)c(C)c3c(=O)o2)cc(OC)c1OC`, with 19%; and `O=C(CN1C(=O)NC(Cc2ccccc2)C1=O)Nc1ccccc1` (centres unmarked), with 6.7%.
The figure for `CC(C)(CNC(=O)c1ccc(Cl)c(S(=O)(=O)N2CCc3ccccc3C2)c1)N1CCOCC1` is -50.3%; for `O=C(O)c1c(NC(=O)c2cccc3ccccc23)sc2c1CCC2` it is 5.11%.
Turning to `Cc1nc2ccccn2c1CN(C)C(=O)C1CCC(=O)N(CCc2cccc(F)c2)C1` (centres unmarked), the “hERG current change (%, negative = inhibition) at 10uM” value was -75.6%.
Then `CCN(CC)C(=O)Cn1cnc2sc(C(=O)Nc3cc(OC)c(OC)c(OC)c3)c(C)c2c1=O`, with 14.5%; and `COc1cc(C(=O)O/N=C(\N)Cc2ccc([N+](=O)[O-])cc2)cc(OC)c1OC`, with -68.9%.
Then `CC1CCc2c(sc3nc4n(c(=O)c23)CCS4)C1` (centres unmarked), with -10.3%.
The figure for `CCOC(=O)Cc1csc(NC(=O)NC2(C(F)(F)F)Oc3ccc(Cl)cc3O2)n1` (centres unmarked) is 15.8%; for `Cc1ccc(C)c(OCC(O)CN2C(C)CCCC2C)c1.Cl` (centres unmarked) it is -67.9%.
With `Cc1nc(CCNC(=O)c2cc(COc3ccc(F)cc3Cl)on2)sc1C`, the “hERG current change (%, negative = inhibition) at 10uM” value came out at -22.4%.
Then `COc1ccc(/C(N)=N/OC(=O)c2ccc([N+](=O)[O-])c(C)c2)cc1OC`, with -16.5%; and `Cn1ncc(Cl)c1C(=O)NCC1CCCO1` (centres unmarked), with 9.21%.
`CC(=O)c1ccc(N2CCN(C(=O)COc3ccc4c(c3)CCC4)CC2)cc1`: the “hERG current change (%, negative = inhibition) at 10uM” value came to -34%.
Regarding `Cc1ccc(S(=O)(=O)N(CC(O)CN2CCOCC2)c2cccc([N+](=O)[O-])c2)cc1` (centres unmarked), the “hERG current change (%, negative = inhibition) at 10uM” value is given as -34.5%.
The figure for `CCNC(=S)N/N=C/c1cccs1` is 6.26%; for `COCCNC(=O)c1cccc(OC2CCN(Cc3ccc(F)cc3OC)CC2)c1` it is -23.1%.
Consider `O=C(CN(Cc1ccc(F)cc1)C(=O)c1csnn1)NCc1ccccc1`, for which the “hERG current change (%, negative = inhibition) at 10uM” value is -31.6%.
Then `CC1(C)NC(=O)N(CC(=O)N2CCCC(C(F)(F)F)C2)C1=O` (centres unmarked), with 10.4%; and `CCNC(=O)N1CCCC(C(=O)c2ccc(OC)c(OC)c2)C1` (centres unmarked), with 20.8%.
Then `COC(=O)C1=C(C)N=C2SCCC(=O)N2C1/C=C/c1ccccc1` (centres unmarked), with -16.8%; and `COc1ccc(C2Nc3ccccc3NC3=C2C(=O)CC(C)(C)C3)cc1O` (centres unmarked), with 19%; and `CCS(=O)(=O)N1CCN(C2Cc3ccccc3C2)CC1.O=C(O)C(=O)O`, with 3.3%.
Then `Cc1ccc(C(=O)OCC(=O)Nc2cccc(S(=O)(=O)NC3=NCCCCC3)c2)c(C)c1`, with -15.4%.
As to `Cc1ccc2[nH]c3c(=O)n(CC(=O)N4CCN(C)CC4)ncc3c2c1`, the “hERG current change (%, negative = inhibition) at 10uM” value came to -1.46%.
Turning to `O=C(CCN1CCCCC1)Nc1ccc(Br)cc1`, the “hERG current change (%, negative = inhibition) at 10uM” value is listed as -37.9%.
Then `COc1ccc(-c2nnc3n2CCCCC3)cc1`, with 19.9%.
With `Cc1cc(C)c(S(=O)(=O)N2CCOC2CNC(=O)C(=O)NCCc2ccc(S(N)(=O)=O)cc2)c(C)c1` (centres unmarked), the “hERG current change (%, negative = inhibition) at 10uM” value was -17.8%.
Then `O=C1CC(N(O)c2ccccc2)C(=O)N1c1cc(Cl)cc(Cl)c1` (centres unmarked), with 16.2%.
Then `OCCC1CN(Cc2nc3ccccc3s2)CCN1CCc1ccccc1` (centres unmarked), with -77.7%; and `CCCCCCCCCCOC(=O)Cn1c(COc2cccc(C)c2)[n+](C)c2ccccc21.[Cl-]`, with -76%.
The figure for `Cn1c(C2=C(O)CN(c3ccccc3)C2=N)nc2ccccc21` is -13.2%; for `N#C/C(=C\c1ccc(C#N)cc1)C(=O)c1ccccc1` it is 10.7%.
On to `Cc1cccc(NC(=O)CSc2nc3ccccc3o2)c1`, for which the “hERG current change (%, negative = inhibition) at 10uM” value is 3.5%.
The figure for `COC(=O)c1ccc(CNC(=O)COC(=O)c2cc(Cl)nc(Cl)c2)cc1` is 8.69%; for `Cc1cccc2c1N(N=O)CCC2` it is -2.33%; for `Cc1ccc(-n2nc3c(=O)n(CCCC(=O)N4CCC(C)CC4)nc(C)c3c2C)cc1` it is -30.1%.
As for `O=C(O)C1Cc2ccccc2N2CCCC12` (centres unmarked), the “hERG current change (%, negative = inhibition) at 10uM” value is 20%.
For `C=CCn1c(Cc2ccccc2)n[nH]c1=S`, the “hERG current change (%, negative = inhibition) at 10uM” value was determined as 11.7%.
Turning to `CCCOc1ccccc1-c1nc2n[nH]nc2c(=O)[nH]1`, the “hERG current change (%, negative = inhibition) at 10uM” value is -56.3%.
Then `CCn1c(COc2ccc(C(C)C)cc2)nnc1SCC(=O)Nc1nccs1`, with -7.75%; and `CC(c1nc2ccccc2c(=O)[nH]1)N1CCN(C)CC1` (centres unmarked), with -5.2%; and `Cc1ccccc1CNc1nnnn1C`, with 12.4%.
The figure for `CN(Cc1nc(-c2ccccc2)no1)C(=O)c1ccc2c(c1)OCO2` is -20.5%.
Then `C=CCOC(=O)C1=C[C@@H](c2ccc(Br)cc2)[C@H](CCCO)[C@@H](OCC)O1`, with -22.6%; and `O=C(COc1ccc(Cl)cc1)N1CCN(S(=O)(=O)c2ccccc2)CC1`, with -54.6%; and `COc1ccc(C(CC(=O)N2CCOCC2)c2c(OC)cc(OC)c3ccc(=O)oc23)cc1` (centres unmarked), with -3.96%.
With `CCC(=O)N1CCN(c2c(Cl)cccc2[N+](=O)[O-])CC1`, the “hERG current change (%, negative = inhibition) at 10uM” value is reported as -13.5%.
Then `CCOC(=O)C1CCN(C(=O)CCn2c(=O)c3cccn3c3cccnc32)CC1`, with -33.2%; and `COc1ccccc1N1C(=O)CC(Sc2ccccc2N)C1=O` (centres unmarked), with 0.966%; and `S=c1[nH]nc(-c2cc(-c3ccsc3)n[nH]2)n1-c1cccc2ccccc12`, with -12.6%.
As for `COc1ccccc1CNC(=O)C1CCN(S(=O)(=O)c2ccc(-n3cnnn3)cc2)CC1`, the “hERG current change (%, negative = inhibition) at 10uM” value was -66.9%.
With `CCOc1ccccc1N1CCN(Cc2cccc(OC)c2OC)CC1`, the “hERG current change (%, negative = inhibition) at 10uM” value was determined as -17%.
In the case of `CCOC(=O)COc1c(OC)cc(Cl)cc1C1Nc2ccccc2C(=O)N1c1cccc(C)c1` (centres unmarked), the “hERG current change (%, negative = inhibition) at 10uM” value came to -8.45%.
As to `COc1ccc(NC(=O)CCCNS(=O)(=O)c2cccs2)cc1`, the “hERG current change (%, negative = inhibition) at 10uM” value is listed as 2.91%.
In the case of `COc1ccc(N2CC(C(=O)Nc3c(C(N)=O)oc4ccccc34)CC2=O)cc1` (centres unmarked), the “hERG current change (%, negative = inhibition) at 10uM” value is on record as -15%.
The figure for `Nc1cc(Cl)ccc1N1CCOCC1` is -1.57%; for `S=c1nc(C2CCCCC2)n(-c2ccccc2)[nH]1` it is 15.6%; for `COc1cc2nc(N(CCCN(C)C)C(=O)c3ccc(C(=O)c4ccccc4)cc3)sc2cc1OC.Cl` it is -70.4%.
Then `Cc1cc(-c2ccccc2)cc(-c2ccccc2)[n+]1CCc1ccccc1.[O-][Cl+3]([O-])([O-])[O-]`, with -76.5%; and `COc1ccc(CN2C(=O)c3cccnc3C2=O)cc1S(=O)(=O)N1CCCC(C)C1` (centres unmarked), with -0.978%; and `COc1ccc(CNC(=O)C2=CC(c3ccc(C)cc3)=NS(=O)(=O)N2C)cc1`, with -9.69%.
The figure for `O=C(NCCCCCCNC(=O)OCCO)OCCO` is 28.4%.
Take `COc1ccc2cc(CCNC(=O)c3cccc([N+](=O)[O-])c3)c(=O)[nH]c2c1`: the “hERG current change (%, negative = inhibition) at 10uM” value is -79.2%.
For the molecule `Cn1cccc1Cc1nnc(SCC(=O)NC2CCCC2)n1-c1ccc(F)cc1`, the “hERG current change (%, negative = inhibition) at 10uM” value is -19%.
Consider `COc1ccc(C(=O)N/C(=C\c2cn(C)c3ccccc23)C(=O)N2CCOCC2)cc1`, for which the “hERG current change (%, negative = inhibition) at 10uM” value is -10.9%.
Then `O=C(CSc1nnc(-c2cccs2)n1Cc1ccccc1)NCc1ccc2c(c1)OCO2`, with -75.8%.
